GLS inh: qHTS for Inhibitors of Glutaminase (GLS); Glutaminase kidney isoform, mitochondrial (Homo sapiens), O94925; GLS enzymatic activity, qHTS titration; Potency, µM (top dose mostly 45.5 µM), for the others: at the highest dose activity change, negative = inhibition, usual class: inhibitors; 0.21% of 410,000 active; further: on the % scale 0 is the no-effect control and ±100 the full control effect
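Human kidney-isoform GLS in 45 mM KH2PO4 pH 8.2, 0.02% Tween-20, with compound, started with 1mM L-Glutamine (added stock). Glutamate oxidase/HRP/Amplex red coupled fluorescence read at start and after 30 min at RT.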
JMJD2A Tudor: qHTS Assay for Inhibitors of JMJD2A-Tudor Domain | 4.4% of 390,000 active | Potency, µM (doses to about 114 µM), for inactives: at the highest dose activity change, negative = inhibition, actives largely listed as inhibitors | AID 504339, 2011 | AlphaScreen JMJD2A-Tudor / H3K4me3 peptide binding | Lysine-specific demethylase 4A (Homo sapiens), O75164; further: on the % scale 0 is the no-effect control and ±100 the full control effect; nearly all actives have a fitted effect of over 50% in size
G9a inh: qHTS Assay for Inhibitors of Histone Lysine Methyltransferase G9a | AID 504332, 2011 | Histone-lysine N-methyltransferase EHMT2 (Homo sapiens), Q96KQ7 | 8.8% of 350,000 active | Potency, µM (highest dose often 102 µM), without a hit: top-dose activity, negative = inhibition, most hits filed as inhibitors | G9a H3K9 monomethylation, AlphaScreen, 2 h; further: on the % scale 0 is the no-effect control and ±100 the full control effect; nearly all actives have a fitted effect of over 75% in size
Target sequence (Q96KQ7 913-1193 limits assumed): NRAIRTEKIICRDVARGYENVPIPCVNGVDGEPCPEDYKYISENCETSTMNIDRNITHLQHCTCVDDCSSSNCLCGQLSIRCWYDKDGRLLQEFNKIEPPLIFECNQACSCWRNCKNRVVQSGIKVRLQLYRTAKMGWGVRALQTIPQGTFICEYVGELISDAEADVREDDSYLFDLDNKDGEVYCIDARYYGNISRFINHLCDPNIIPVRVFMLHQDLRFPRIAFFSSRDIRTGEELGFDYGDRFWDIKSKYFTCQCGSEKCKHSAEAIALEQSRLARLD
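AlphaScreen read-out: biotin-H3K9 peptide (500 nM) methylation by 20 nM enzyme with 20 uM SAM, 2 h at room temperature after 15 min compound preincubation; anti-monomethyl H3K9 antibody plus donor/acceptor beads, 10 min dark.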
BAZ2B inh: qHTS Assay for Inhibitors of BAZ2B; AlphaScreen BAZ2B-H3K14Ac peptide displacement; Potency, µM (series often up to 114 µM), for the others: at the highest dose activity change, negative = inhibition, most hits filed as inhibitors; 4.4% of 360,000 active; AID 504333, 2011; further: on the % scale 0 is the no-effect control and ±100 the full control effect; nearly all actives have a fitted effect of over 60% in size
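AlphaScreen displacement of biotin-H3(5-23)K14Ac peptide (50 nM final) from BAZ2B (50 nM final) in PBS pH 7.4, 0.01% Tween-20; complex preformed 30 min RT, then compounds (top 110 uM) 30 min RT, beads 20 min dark.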
HP1b binding inh: HTS for Inhibitors of HP1-beta Chromodomain Interactions with Methylated Histone Tails; Chromobox protein homolog 1 (Homo sapiens), P83916; AlphaScreen HP1-beta / biotin-H3K9me3 peptide binding; Potency, µM (top dose mostly 114 µM), inactives show at the highest dose activity change, negative = inhibition, usual class: inhibitors; 0.56% of 390,000 active; further: nearly all actives have a fitted effect of over 70% in size
Target sequence (P83916 whole entry, looked up): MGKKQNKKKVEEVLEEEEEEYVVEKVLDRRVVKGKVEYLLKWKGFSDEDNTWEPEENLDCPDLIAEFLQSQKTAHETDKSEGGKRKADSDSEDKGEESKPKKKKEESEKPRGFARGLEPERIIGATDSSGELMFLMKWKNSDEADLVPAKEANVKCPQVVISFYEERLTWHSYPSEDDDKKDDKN
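AlphaScreen: HP1-beta (50 nM) preformed 30 min with biotin-H3(1-18)K9me3 peptide (50 nM) in PBS pH 7.4, 0.01% Tween-20. Compound added for 30 min at RT, then streptavidin donor/nickel chelate acceptor beads (10 ug/mL) for 30 min.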
An asterisk follows results filed as active; ? = inconclusive; nt = no result given; ! = not confirmed by another sample; [ ] = another dose, or the depositor's remark. An excerpt weighted towards active compounds, which were near 10% of everything screened. The call rests on the fitted dose curve; in most records, active means well fitted curve in the direction sought with a large enough effect; inconclusive means small, poorly fitted or top-dose-only effect, or another doubt; inactive means no such curve, though single readings can be large; an effect the other way counts as inactive or inconclusive. Potency means the concentration at half of the fitted maximal effect.

SMILES	GLS inh	JMJD2A Tudor	G9a inh	BAZ2B inh	HP1b binding inh
CCOC(=O)CSc1ccc(S(=O)(=O)N(CC)CC)cc1[N+](=O)[O-]	4.8%	-35.2%	44.7µM*	-24.7%	6.4%
CN(Cc1ccccc1)C(=O)Nc1ccc2c(c1)N(C)C(=O)c1ccccc1S2	-8.6%	-27.5%	?	-26.2%	45.8%
COc1ccc(/C=C/C(=O)NC(=S)NNC(=O)c2c(-c3ccccc3)noc2C)cc1	9.5%	-11.3%	?	5.6%	-9.5%
Cn1cc(C(F)(F)F)nc1-c1ccc(OCC(O)CNCCOc2ccc(O)c(C(N)=O)c2)cc1 (configuration not stated)	14.6%	-18.0%	25.1µM*!	-7.6%	14.5%
CS(=O)(=O)NCC(c1ccco1)N1CCN(c2ccc(F)cc2)CC1 (configuration not stated)	6.4%	-4.5%	44.7µM*!	-17.9%	33.6%
Cc1ccc(Nc2nnc(SC/C(O)=C(\C#N)c3nc4ccccc4[nH]3)s2)c(C)c1	6.3%	-31.5%	7.08µM*	5.0%	1.6%
CC1CCN(S(=O)(=O)c2ccc3c(ccn3CCC(=O)NCc3ccccc3F)c2)CC1	1.4%	-11.0%	-2.9%[59 µM]	-17.7%	20.5%
Cn1c2ccccc2c2cc(/C=N/NC(=O)c3cc(O)ccc3O)ccc21	24.9%	31.6µM*	39.8µM*	44.7µM*	?
O=[N+]([O-])c1ccc(/C=N/N=C/c2ccc([N+](=O)[O-])o2)o1	61.8%	-22.7%	?	-35.4%	10.0%
CCOC(=O)c1nnc(-c2ccccc2)nc1Sc1c(Cl)cccc1Cl	-9.2%	?	39.8µM*	?	-21.6%
O=C(N/N=C/c1ccco1)c1cc(C2CC2)[nH]n1	4.3%	-3.2%	-33.7%	-9.7%	21.3%
COc1ccc(OC)c(S(=O)(=O)N/N=C\c2cn(CC(N)=O)c3ccccc23)c1	-6.8%	-12.5%	nt	-14.5%	14.7%
c1ccc(C2=Nn3c(nnc3-c3ccncc3)SC2)cc1	3.0%	-19.2%	?	0.2%	12.3%
Oc1ccc(N=Nc2ccccc2C(F)(F)F)c2cccnc12	9.2%	10µM*	14.8%[2.33 µM]	5.62µM*	1.8%
Cc1cccc(NC(=O)C2CCCC2)c1	6.2%	-4.5%	25.0%[59 µM]	12.9%	18.6%
CC(=O)c1cccc(-c2csc(N3CCC(C(N)=O)CC3)n2)c1	2.8%	-19.3%	?	50.1µM*	45.3%
O=C(/C=C/c1ccco1)Nc1cccc(S(=O)(=O)N2CCOCC2)c1	4.2%	3.5%	-15.9%	-7.8%	-6.0%
COc1ccc(CCN(C)CC(=O)Nc2cc(C)nc3ccccc23)cc1OC	-34.3%	0.794µM*	4.47µM*	22.4µM*	22.4µM*
O=C(CSCC(=O)N1CCOCC1)Nc1nc(-c2ccccc2)cs1	6.7%	-9.1%	-1.7%	0.8%	25.2%
O=C(CSc1ccc2nnc(-c3cccc(F)c3)n2n1)NCc1ccco1	1.3%	-29.5%	-8.9%	-34.8%	8.5%
COc1ccccc1OCCSc1nc2ccccc2n1CCC(=O)O	-1.3%	-11.6%	nt	-2.2%	18.6%
O=C(CCl)Nc1nc(-c2ccco2)c(-c2ccco2)s1	2.1%	?	11.2µM*	50.1µM*	?
O=C1NC[C@@H](CCCCN2C[C@H](Cc3ccc(O)cc3)N(Cc3ccccc3)C(=O)C2=O)N(CCC2CCCCC2)C1=O	6.7%	nt	nt	nt	nt
O=C(CN1CCN(c2ccccn2)CC1)N(c1ccccc1)c1ccc2ccccc2c1	1.5%	-19.1%[11.4 µM]	50.1µM*	?	-36.0%
COc1ccc(-c2ccc(N(C)C)cc2)cc1[C@H]1[C@@H]2C=CCC[C@@]2(C)C(=O)N1Cc1ccccc1	2.7%	14.1µM*	?	7.94µM*	?
SMILES	GLS inh	JMJD2A Tudor	G9a inh	BAZ2B inh	HP1b binding inh
CN1C(=O)/C(=C/c2ccc(O)c([N+](=O)[O-])c2)N(C)C1=S	10.4%	?	nt	22.4%	-34.7%
CCOCc1[nH]c(=S)[nH]c(=O)c1Cc1ccc(OC(C)C)cc1	-5.1%	-32.6%	50.1µM*	-24.7%	6.4%
CCc1ccc(OCC(=O)NN2Cc3ccccc3C2=N)cc1	1.4%	1.4%	44.7µM*	-13.4%	20.2%
Cc1ccc(/C=C/c2onc(C)c2S(=O)(=O)N2CCC(C(=O)Nc3cc(C)ccc3C)CC2)cc1	9.1%	-15.0%	-1.7%[59 µM]	0.2%	15.4%[57 µM]
Cc1ccc(CN2CCSc3ccc(C(=O)N4CCN(c5cccc(C)c5C)CC4)cc32)cc1	-0.3%	-27.2%	-35.2%[59 µM]	-20.8%	17.1%
COc1ccc(C(=O)/C=C/c2cc(OC)c(O)c(OC)c2)c(F)c1	4.1%	-23.5%	8.91µM*	?	-11.4%
COCC(C)NC(=O)Cn1c(SCc2ccccc2)nc2ccccc21 (configuration not stated)	2.5%	-10.0%[57.1 µM]	44.7µM*	11.9%	9.7%[57 µM]
O=C1NC2(CCCCC2)C(=O)N1/N=C/c1ccccc1Br	-1.4%	-14.8%	14.2%	-16.3%	35.2%
O=c1cc(-c2cccc(-c3ccc(C(F)(F)F)cc3)c2)c2cc3c(cc2o1)OCO3	nt	nt	66.9%[59 µM]	nt	nt
CN1CCN(CCC(=O)Nc2ccccc2)CC1	2.1%	-9.0%	nt	1.2%	42.8%
C#CCOCCOCCOCCNc1nc(N2CCN(C(=O)[C@H]([C@@H](C)CC)n3cc([C@@H](N)CO)nn3)CC2)nc(N2CCN(C(=O)[C@H]([C@@H](C)CC)n3cc([C@@H](N)Cc4ccc(O)cc4)nn3)CC2)n1	22.4%	50.1µM*	-4.0%[12.7 µM]	28.2µM*	2.1%
Cc1ccc2nc(-c3ccc(N4CCOCC4)cc3)c(Nc3ccccc3C)n2c1	11.9%	14.1µM*	12.6µM*	10µM*	?
Cc1cc[n+](-c2[nH]c(=O)sc2/C=N/NC([S-])=Nc2ccccc2)cc1C	28.3%	?	31.6µM*	?	?
c1ccc(CCc2nn3c(C4COc5ccccc5O4)nnc3s2)cc1 (configuration not stated)	?	?	3.55µM*	9.2%	?
COc1cc(C(CCN2CCOCC2)c2c(OC)cc(OC)c3ccc(=O)oc23)cc(OC)c1OC (configuration not stated)	nt	nt	-5.6%[59 µM]	nt	nt
COc1ccc(/C(O)=C2/C(=O)C(=O)N(Cc3cccnc3)C2c2ccncc2)cc1F (configuration not stated)	-0.3%	-22.0%	?	-32.3%	12.3%
COc1cccc(CNC(=O)CN2C(=O)N(c3c(C)cccc3C)S(=O)(=O)c3ccccc32)c1OC	1.1%	-12.0%	4.7%[59 µM]	-7.9%	23.0%
